TEAD-YAP inh: TEAD-YAP interaction inhibition; inhibition, % at 9.12 µM; HEK-TIYL cells, TEAD-Gal4/YAP UAS-luciferase luminescence; 1.4% of 640,000 active; in the data active = inhibition above about 32%;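 also: 0% = median of test compound wells and 100% = reference inhibitor wells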
GPR151 ag: human GPR151 activation. activation, % at 11.2 µM. 1% of 650,000 active. PathHunter beta-arrestin GPR151 cells, luminescence. Q8TDV0. AID 1508602; in the data active = activation above about 4.9%;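 also: 0% = median of compound wells and 100% = cells with positive control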
MITF primary: human MITF inhibition, primary screen; AlphaScreen MITF homodimerization, bead proximity signal; inhibition, % at 2.6 µM; 0.91% of 650,000 active; AID 1259374; in the data active = inhibition above about 50%;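 also: 0% = vehicle wells with protein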
FBW7 act: human FBW7 E3 ligase activation, primary screen; Q969H0; AlphaScreen FBW7–phospho-cyclin E peptide binding, activator screen; normalized activity (activation), % at 26.1 µM; 0.13% of 650,000 active; AID 1259310; in the data active = normalized activity above about 1.9%;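 also: purified mutant Fbw7 with reduced substrate affinity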
Target sequence (Q969H0 whole entry, looked up): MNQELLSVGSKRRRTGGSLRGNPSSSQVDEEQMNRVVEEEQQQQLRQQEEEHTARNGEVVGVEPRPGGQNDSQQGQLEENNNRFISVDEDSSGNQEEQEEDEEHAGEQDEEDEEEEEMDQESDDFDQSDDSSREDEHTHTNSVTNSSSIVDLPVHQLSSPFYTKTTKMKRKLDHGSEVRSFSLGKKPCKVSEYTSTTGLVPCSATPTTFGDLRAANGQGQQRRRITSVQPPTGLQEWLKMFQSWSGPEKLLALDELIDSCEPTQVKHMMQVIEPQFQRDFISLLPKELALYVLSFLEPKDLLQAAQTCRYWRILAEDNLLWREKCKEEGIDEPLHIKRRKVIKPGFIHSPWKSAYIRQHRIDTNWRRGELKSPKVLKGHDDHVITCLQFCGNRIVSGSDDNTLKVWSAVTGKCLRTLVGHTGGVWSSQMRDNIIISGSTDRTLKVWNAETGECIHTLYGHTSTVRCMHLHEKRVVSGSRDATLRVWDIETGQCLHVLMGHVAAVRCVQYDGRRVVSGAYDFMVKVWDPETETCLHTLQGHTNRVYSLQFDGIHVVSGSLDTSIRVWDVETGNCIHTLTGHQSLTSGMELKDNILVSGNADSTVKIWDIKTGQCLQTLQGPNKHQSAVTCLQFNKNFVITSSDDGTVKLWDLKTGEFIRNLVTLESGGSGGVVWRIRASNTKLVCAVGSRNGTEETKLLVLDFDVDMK
Active calls of the source: *. Sampled rows, rich in hits. Any-hit rate of the full collection: about 3.5%.

SMILES	TEAD-YAP inh	GPR151 ag	MITF primary	FBW7 act
CCCN(C(=O)c1ccccc1)c1c(C)n(C)n(-c2ccccc2)c1=O	-15	-1	-19	0
Cn1ncc(-c2ccnc(Nc3ccc(-n4cnc(N5CCOCC5)n4)cc3)c2)c1NC(=O)Cc1ccccc1	42*	1	-2	-1
O=C(O)c1ccc2c(c1)C1C=CCC1C(c1ccc([N+](=O)[O-])cc1)N2 (stereo not given)	15	-2	84*	0
N#Cc1sc(NC(=O)c2ccc(Br)cc2)nc1Cl	47*	-6	2	0
COc1ccc2occ(C(=O)COc3ccc(Br)cc3C#N)c2c1	57*	0	-4	1
O=C(/C=C/Nc1ccc(Br)cc1)c1cccs1	41*	-2	-4	0
N#CCSc1nnc(C2COc3ccccc3O2)o1 (stereo not given)	-12	-2	20	0
Cc1ccc(CN2C(=O)C(=O)c3cc([N+](=O)[O-])ccc32)cc1	66*	0	3	0
Cc1ccc(Cc2c(C)nc3c(C(=O)NCc4cccnc4)cnn3c2C)cc1	49*	1	2	0
O=C(CCl)Nc1ccc(OC(F)(F)F)cc1	34*	0	6	0
CCN1/C(=C/c2ccc3ccccc3[n+]2CC)Sc2cc(NC(C)=O)ccc21	4	0	-7	0
Cc1cc(NC(=O)C(C)NCCc2ccccc2)no1 (stereo not given)	-1	1	22	0
CCOc1ccccc1N1CCN(C(=O)C2CCN(Cc3ccccc3O)CC2)CC1	9	-1	62*	0
Cc1cc2ncn(C(=O)c3c(-c4ccccc4)noc3C)c2cc1C	11	1	2	0
O=C1CSc2ccc(C(=O)N3CCN(c4cccc(Cl)c4)CC3)cc2N1	56*	0	15	1
COc1ccc(-c2nc(SC)n(C(=O)c3ccccc3OC)n2)cc1	-22	-1	-1	0
COc1ccc(C(=O)On2c(-c3cccc(Cl)c3)nc3ccccc3c2=O)cc1Br	-3	-1	-7	0
COC(=O)c1ccccc1Oc1nc(C)c(C)c(OC)n1	-5	0	-2	0
N#CC1=C(SCC(=O)Nc2ccc(Cl)c(Cl)c2)NC(=O)CC1c1ccccc1 (stereo not given)	66*	-2	-9	0
O=C(CCc1ccccc1)Nc1ncc(Cc2ccccc2)s1	49*	-1	8	0
Cc1nc(NC(=S)NC(=O)c2ccccc2)sc1C(C)(C)C	37*	0	-3	0
CC(C)C[C@H]1NC(=O)[C@@H]2C[C@H](NCc3cn(C)nc3-c3ccccc3)CN2C1=O	0	0	-8	2.5*
Nc1c(C(=O)c2ccc(F)cc2)sc2nc(-c3ccccc3)cc(-c3ccco3)c12	7	2	63*	0
COc1cc(/C=C/C(=O)C(C)(C)O)cc(OC)c1OC	16	1	-1	0
CNc1nc(NC(C)(C)C)nc(Oc2ccc(C=O)cc2)n1	2	1	10	0
SMILES	TEAD-YAP inh	GPR151 ag	MITF primary	FBW7 act
CCCC(=O)Nc1ccc(Cl)c(C(F)(F)F)c1	14	2	10	0
Cc1cc(=O)c2cc([N+](=O)[O-])ccc2[nH]1	6	-1	-1	0
CC1CCN(c2nc3c(c(=O)[nH]2)CN(Cc2cccn2-c2cccnc2)CC3)CC1	7	1	5	0
CCOC(=O)C1CCCN(S(=O)(=O)c2cc(C(=O)Nc3ccc(Oc4ccccc4)cc3)ccc2F)C1 (stereo not given)	53*	-1	8	0
CSc1ccccc1Nc1ncnc2c1cnn2-c1cccc(C)c1	60*	0	-11	0
Cc1ccc(S(=O)(=O)Nc2ccccc2C(=O)Nc2ccc([N+](=O)[O-])cc2)cc1	63*	1	19	0
Cc1ccc(N2C(=O)C3C4c5ccccc5C(C=O)(c5ccccc54)C3C2=O)cc1[N+](=O)[O-] (stereo not given)	34*	1	8	0
CN1CCCC(OC(=O)c2cc(Cl)ccc2Cl)C1 (stereo not given)	-6	0	-6	0
COc1ccccc1/C=N\N=C(/N)c1ccccn1	56*	-4	19	-1
Cc1cc2nc3c(nc2cc1C)-c1ccccc1C3=O	33*	-1	2	0
Cc1ccccc1NC(=S)NCC(c1cccnc1)N1CCOCC1 (stereo not given)	-8	0	4	0
O=C(COc1ccc(Cl)cc1Cl)Nc1cccc(-c2cn3c(n2)SCC3)c1	69*	0	8	0
CCOc1ccc(OCC)c(NS(=O)(=O)c2c[nH]c(C(=O)OC)c2)c1	53*	-1	-7	0
CC(=O)c1ccc(N2CCN(C(=O)Nc3ccc(C)cc3)CC2)cc1	0	2	6	1
COc1cc(/C=N/Nc2ncnc(N)c2[N+](=O)[O-])ccc1O	34*	-10	10	-1
O=C(Cn1ccc([N+](=O)[O-])n1)NCc1ccccc1	-1	3	-5	0
CC(=O)n1c2ccccc2c2cc(Cl)ccc21	-7	1	19	0
CC(C)(C)c1ccc2oc(-c3ccc(N)cc3)nc2c1	69*	0	4	0
CN(CCc1ccccc1)C1CCCN(C(=O)c2ccnn2C)C1 (stereo not given)	-16	2	6	0
COc1ccc(S(=O)(=O)Oc2cccc(C=C3C(=O)NC(=S)NC3=O)c2)cc1	6	-1	5	1
Cc1cc2c(=O)n(CC(=O)NCC(=O)N3CCC4(CC3)OCCO4)cnc2s1	17	2	-2	0
CCN(CC)CC(=O)c1c(C)[nH]c2ccccc12	8	2	0	0
CCC(C)N(C(=O)CCl)C1CCS(=O)(=O)C1 (stereo not given)	56*	2	12	0
COc1ccccc1N1C(=O)CC(S/C(N)=N/N=C(\C)c2ccc(O)cc2)C1=O (stereo not given)	-7	0	82*	0
COc1ccc(-c2nc3cc(N)ccc3o2)cc1	31	-6	-3	0
SMILES	TEAD-YAP inh	GPR151 ag	MITF primary	FBW7 act
CSc1ccc(/C=C(\C#N)c2ccccn2)cc1	-7	-3	10	0
Cc1nc(C)c(C(=O)NC(C)c2cnn(-c3ccccn3)c2C)s1 (stereo not given)	45*	3	-2	0
CN(C)C(=O)C(=O)Nc1ccc(Cl)c(C(=O)N2CCC(Oc3ccc(Cl)cn3)CC2)c1	48*	0	4	0
Cc1nc2ccccn2c1-c1csc(Nc2ccc(N)cc2)n1	54*	0	6	0
O=C(Nc1ccc(OC(F)(F)F)cc1)c1ccc(=O)[nH]c1	33*	0	-4	0
CCC1(C(=O)c2ccc(F)cc2)C(c2ccc([N+](=O)[O-])cc2)C1(C(=O)OC)C(=O)OC (stereo not given)	2	-1	-5	0
c1cncc(CNc2nc(Nc3ccc(-n4ccnc4)cc3)nc3c2ncn3-c2ccsc2)c1	55*	0	6	0
